Calls of active or inactive are those of the source. How the source made its calls: active means hit-call score of the fitted dose curve at least 0.9, where 1 is the maximum; inactive means score below 0.9.
Assay: CCTE_Shafer_MEA_acute_burst_duration_mean: CCTE's Neural Acute Assay for Mean Burst Duration, Shafer Lab (AID 2284014);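 further: hits are decreases in mean burst duration relative to DMSO controls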
In short: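 Mean burst duration was compared between a 40 min baseline and a 40 min recording in the presence of compound (0.03-40 uM, 37 C), giving percent change per well. Cultures were rat cortical neurons at DIV 13 or 15; wells needed ≥10 active electrodes.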

outcome, inactive:
CCCCC=O
CC(=O)Nc1ccc(O)cc1
CCC(C)c1ccccc1O (configuration not stated)
OCC(CO)(CBr)CBr
CCCCCCCCCCCC
CN(C)CCOC(c1ccccc1)c1ccccc1
O=C1NS(=O)(=O)c2ccccc21
N=C(N)c1ccc(OCCCCCOc2ccc(C(=N)N)cc2)cc1
Oc1c(Cl)cc(Cl)cc1Sc1cc(Cl)cc(Cl)c1O
CCCCc1oc2ccccc2c1C(=O)c1cc(I)c(OCCN(CC)CC)c(I)c1
O=C(CCCN1CCC(O)(c2ccc(Cl)cc2)CC1)c1ccc(F)cc1
Oc1ccc(Cc2ccccc2O)cc1
